Here are results for ten molecules from ChEMBL document CHEMBL3988442, “University of Dundee, Small-Polar-MMV Screening Library” (2021).

Structures are written as SMILES. For some assays here: Measured potencies and affinities stand elsewhere.

Common to all, as to set-up: scale not given: direction of the effect not stated beside the values
The target in experiment [1] is Protein translocase subunit SecA (Escherichia coli (strain K12)) (UniProt P10408). As to the kind of experiment: Assay to Identify E. coli SecA ATPase Inhibitors. It is filed as functional. Particulars: 30 µM.
Experiment [2] deals with T1, Ubiquitin-activating enzyme e1, putative (Leishmania donovani (strain BPK282A1)) (UniProt E9BSI1).
T1 sequence (whole entry): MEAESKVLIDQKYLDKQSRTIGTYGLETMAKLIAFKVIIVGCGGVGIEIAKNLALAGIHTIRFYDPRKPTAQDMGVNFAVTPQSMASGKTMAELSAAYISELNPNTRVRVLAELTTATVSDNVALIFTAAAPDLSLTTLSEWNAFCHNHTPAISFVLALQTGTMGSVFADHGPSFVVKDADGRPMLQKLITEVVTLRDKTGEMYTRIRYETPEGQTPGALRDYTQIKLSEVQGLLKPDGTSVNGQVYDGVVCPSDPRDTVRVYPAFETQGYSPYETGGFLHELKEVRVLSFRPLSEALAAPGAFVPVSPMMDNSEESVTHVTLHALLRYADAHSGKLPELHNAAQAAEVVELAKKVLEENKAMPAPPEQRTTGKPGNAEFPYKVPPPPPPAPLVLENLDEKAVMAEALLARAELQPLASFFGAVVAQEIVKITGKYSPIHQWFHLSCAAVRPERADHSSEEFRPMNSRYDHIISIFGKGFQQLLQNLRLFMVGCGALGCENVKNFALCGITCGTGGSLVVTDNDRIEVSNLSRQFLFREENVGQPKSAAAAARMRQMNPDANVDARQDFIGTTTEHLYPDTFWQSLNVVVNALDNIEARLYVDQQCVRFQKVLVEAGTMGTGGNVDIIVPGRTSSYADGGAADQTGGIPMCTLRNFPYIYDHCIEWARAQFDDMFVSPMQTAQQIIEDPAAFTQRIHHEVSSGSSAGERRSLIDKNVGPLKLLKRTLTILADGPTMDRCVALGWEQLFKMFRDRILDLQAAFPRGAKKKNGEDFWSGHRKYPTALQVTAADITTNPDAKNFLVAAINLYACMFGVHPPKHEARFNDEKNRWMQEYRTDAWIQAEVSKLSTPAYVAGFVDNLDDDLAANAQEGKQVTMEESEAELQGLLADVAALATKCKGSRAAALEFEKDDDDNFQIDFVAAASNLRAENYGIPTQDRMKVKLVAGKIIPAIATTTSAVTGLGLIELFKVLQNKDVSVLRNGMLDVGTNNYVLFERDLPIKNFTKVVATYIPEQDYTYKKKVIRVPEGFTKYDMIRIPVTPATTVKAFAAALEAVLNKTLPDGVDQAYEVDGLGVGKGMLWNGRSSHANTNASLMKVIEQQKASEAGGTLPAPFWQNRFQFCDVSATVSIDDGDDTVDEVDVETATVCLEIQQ
In words: Leishmania donovani Ubiquitin Activating Enzyme (LdE1). Conditions: 30 µM. It is filed as functional.

The target in experiment [3] is AMP-activated protein kinase, AMPK (Homo sapiens) (UniProt P54646+O43741+P54619+Q9UGJ0+Q9Y478+Q13131+Q9UGI9). In words: AMP-dependent Kinase enzyme assay. An in vitro enzyme assay that detects ADP turnover that is directly proportional to AMPK activity. This uses naive AMPK that is activated during the assay with MK-8722. It is filed as functional. Particulars: 30 µM.

In experiment [4] the target is Sialic acid-binding Ig-like lectin 9 (Homo sapiens) (UniProt Q9Y336). In words: Hs-Siglec9 ALPHAscreen SOP 20170721. Conditions: 10 µM. For orientation: Alpha assays give light when donor and acceptor beads are brought close together.
In the next experiment the test system is Trypanosoma cruzi. In words: Trypanosoma cruzi phosphomannomutase and mannose-1-phosphate guanylyltransferase assay. It is filed as functional. Conditions: 10 µM.
For experiment [5], the target named is T2, Arginase-2, mitochondrial (Homo sapiens) (UniProt P78540).
T2 sequence (whole entry): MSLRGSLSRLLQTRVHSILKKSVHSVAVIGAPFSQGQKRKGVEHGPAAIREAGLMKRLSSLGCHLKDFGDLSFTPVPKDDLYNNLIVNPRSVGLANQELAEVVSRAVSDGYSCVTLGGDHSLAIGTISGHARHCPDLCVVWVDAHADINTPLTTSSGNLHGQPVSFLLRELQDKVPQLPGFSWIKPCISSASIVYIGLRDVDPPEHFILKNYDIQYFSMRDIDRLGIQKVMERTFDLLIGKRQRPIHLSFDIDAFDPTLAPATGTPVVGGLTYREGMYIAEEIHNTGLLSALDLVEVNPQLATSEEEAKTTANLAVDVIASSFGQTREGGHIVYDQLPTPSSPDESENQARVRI
In words: in vitro enzyme assay to detect the production of urea directly proportional to the activity of Arginase II. Also: in the data most compounds retested in dose-response had high values. It is filed as functional. Conditions: 33.3 µM.

For experiment [6], the target named is T3, Proteasome subunit beta (Trypanosoma cruzi) (UniProt O96673).
T3 sequence (whole entry): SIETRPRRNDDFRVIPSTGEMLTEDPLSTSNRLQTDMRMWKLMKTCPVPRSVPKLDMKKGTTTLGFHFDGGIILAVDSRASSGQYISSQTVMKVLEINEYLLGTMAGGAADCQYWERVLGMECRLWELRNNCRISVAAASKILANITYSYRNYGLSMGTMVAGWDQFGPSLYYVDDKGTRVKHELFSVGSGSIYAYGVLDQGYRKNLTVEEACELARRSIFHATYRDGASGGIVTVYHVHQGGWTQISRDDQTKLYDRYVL
As to the kind of experiment: Trypanosoma cruzi proteasome chymotrypsin-like activity (TcProtChymo) assay. Also: in the data most compounds retested in dose-response had high values. The format is functional. Particulars: 9.37 µM.

The species named for the next experiment is Homo sapiens. In words: To identify inhibition of the IFN signalling (Jak-Stat) pathway via expression of an eGFP reporter gene under the control of an IFN-stimulated response element (ISRE) containing MxA promoter. It is filed as functional. Conditions: 30 µM. On the technique in general: Reporter assays use an easily measured gene product as a stand-in for the process of interest.

In experiment [7] the target is T4, Tyrosyl-tRNA synthetase, putative (Trypanosoma cruzi (strain CL Brener)) (UniProt Q4DSP6).
T4 sequence (whole entry): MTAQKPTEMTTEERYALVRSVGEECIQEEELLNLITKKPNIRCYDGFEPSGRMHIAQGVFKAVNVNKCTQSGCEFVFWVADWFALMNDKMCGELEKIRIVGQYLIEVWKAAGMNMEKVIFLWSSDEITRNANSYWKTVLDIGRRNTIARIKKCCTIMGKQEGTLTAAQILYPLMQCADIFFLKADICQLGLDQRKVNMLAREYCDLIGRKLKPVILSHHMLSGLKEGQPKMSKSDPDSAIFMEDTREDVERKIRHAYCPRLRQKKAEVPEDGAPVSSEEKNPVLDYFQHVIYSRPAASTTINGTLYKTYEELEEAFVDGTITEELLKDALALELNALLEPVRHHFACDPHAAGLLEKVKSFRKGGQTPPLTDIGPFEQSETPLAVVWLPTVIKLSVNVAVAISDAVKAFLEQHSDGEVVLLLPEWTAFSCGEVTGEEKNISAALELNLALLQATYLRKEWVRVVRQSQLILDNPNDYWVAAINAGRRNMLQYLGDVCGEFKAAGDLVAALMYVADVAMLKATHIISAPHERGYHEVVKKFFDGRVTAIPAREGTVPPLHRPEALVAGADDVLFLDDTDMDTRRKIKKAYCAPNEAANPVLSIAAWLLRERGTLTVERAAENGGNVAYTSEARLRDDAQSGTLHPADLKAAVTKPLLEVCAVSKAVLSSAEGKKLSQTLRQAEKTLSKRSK
In words: Trypanosoma cruzi tyrosyl tRNA synthetase (TcYRS) _High Tyrosine SOP. Also: in the data most compounds retested in dose-response had high values. The format is functional. Particulars: 30 µM.

For experiment [8], the target named is T4, Tyrosyl-tRNA synthetase, putative (Trypanosoma cruzi (strain CL Brener)). As to the kind of experiment: Trypanosoma cruzi tyrosyl tRNA synthetase (TcYRS) SOP. Conditions: 30 µM. It is filed as functional.
For experiment [9], the target named is Chromo domain-containing protein 1 (Saccharomyces cerevisiae (strain ATCC 204508 / S288c) (Baker's yeast)) (UniProt P32657). In words: ScCHD-1 Enzyme Inhibition Assay. Also: in the data most compounds retested in dose-response had high values. It is filed as functional. Particulars: 30 µM.
Chromo domain-containing protein 1 (Saccharomyces cerevisiae (strain ATCC 204508 / S288c) (Baker's yeast)), sequence (P32657 whole entry, the tested form may be a part): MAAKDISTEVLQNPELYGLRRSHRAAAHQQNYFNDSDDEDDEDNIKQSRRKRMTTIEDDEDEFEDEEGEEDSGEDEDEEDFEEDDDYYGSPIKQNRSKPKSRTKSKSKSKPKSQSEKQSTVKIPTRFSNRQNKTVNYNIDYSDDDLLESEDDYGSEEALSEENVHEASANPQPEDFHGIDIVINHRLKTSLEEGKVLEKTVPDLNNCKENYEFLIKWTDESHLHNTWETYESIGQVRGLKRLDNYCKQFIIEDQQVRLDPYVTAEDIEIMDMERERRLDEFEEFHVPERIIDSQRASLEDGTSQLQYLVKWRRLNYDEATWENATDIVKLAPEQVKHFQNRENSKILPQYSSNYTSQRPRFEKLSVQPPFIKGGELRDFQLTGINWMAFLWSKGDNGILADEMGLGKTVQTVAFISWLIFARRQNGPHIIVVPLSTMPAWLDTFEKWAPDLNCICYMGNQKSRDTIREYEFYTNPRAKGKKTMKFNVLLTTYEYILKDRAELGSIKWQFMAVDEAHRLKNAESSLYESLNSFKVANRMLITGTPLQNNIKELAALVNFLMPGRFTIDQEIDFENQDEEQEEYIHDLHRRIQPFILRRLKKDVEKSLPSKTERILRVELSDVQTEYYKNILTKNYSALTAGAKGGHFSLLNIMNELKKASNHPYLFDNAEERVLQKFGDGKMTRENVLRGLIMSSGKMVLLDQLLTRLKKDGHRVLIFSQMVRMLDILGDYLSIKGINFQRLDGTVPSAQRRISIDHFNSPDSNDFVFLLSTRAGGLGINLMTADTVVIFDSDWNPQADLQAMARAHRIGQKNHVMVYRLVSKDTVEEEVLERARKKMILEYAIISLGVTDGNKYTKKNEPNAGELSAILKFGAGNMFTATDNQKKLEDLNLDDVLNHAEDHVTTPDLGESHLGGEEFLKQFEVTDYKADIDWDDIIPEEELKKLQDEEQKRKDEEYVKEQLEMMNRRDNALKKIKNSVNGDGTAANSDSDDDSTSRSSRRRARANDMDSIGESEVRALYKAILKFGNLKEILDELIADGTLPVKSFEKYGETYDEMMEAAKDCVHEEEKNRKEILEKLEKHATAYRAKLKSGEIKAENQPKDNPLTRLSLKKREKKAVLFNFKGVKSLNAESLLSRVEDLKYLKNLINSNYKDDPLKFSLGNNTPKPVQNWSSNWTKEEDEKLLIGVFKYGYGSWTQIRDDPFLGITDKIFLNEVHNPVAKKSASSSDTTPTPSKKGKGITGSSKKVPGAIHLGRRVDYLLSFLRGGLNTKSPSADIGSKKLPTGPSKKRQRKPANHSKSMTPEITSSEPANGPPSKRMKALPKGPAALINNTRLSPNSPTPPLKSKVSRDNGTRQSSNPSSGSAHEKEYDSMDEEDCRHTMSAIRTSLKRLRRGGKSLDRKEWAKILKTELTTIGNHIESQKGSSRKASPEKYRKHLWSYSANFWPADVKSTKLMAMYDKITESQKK

Sialic acid-binding Ig-like lectin 9 (Homo sapiens), sequence (Q9Y336 whole entry): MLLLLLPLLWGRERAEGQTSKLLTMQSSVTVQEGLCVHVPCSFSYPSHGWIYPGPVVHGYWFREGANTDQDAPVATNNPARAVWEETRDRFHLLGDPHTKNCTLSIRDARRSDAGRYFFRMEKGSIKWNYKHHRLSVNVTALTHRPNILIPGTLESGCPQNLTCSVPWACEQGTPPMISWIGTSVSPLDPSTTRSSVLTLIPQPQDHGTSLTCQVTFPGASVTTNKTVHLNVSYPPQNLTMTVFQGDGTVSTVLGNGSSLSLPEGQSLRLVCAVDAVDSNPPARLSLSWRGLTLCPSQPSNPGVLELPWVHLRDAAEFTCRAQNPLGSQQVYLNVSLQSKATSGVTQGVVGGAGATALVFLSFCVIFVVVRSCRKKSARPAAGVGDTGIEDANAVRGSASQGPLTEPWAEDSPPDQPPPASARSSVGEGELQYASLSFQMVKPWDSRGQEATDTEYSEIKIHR
Protein translocase subunit SecA (Escherichia coli (strain K12)), sequence (P10408 whole entry): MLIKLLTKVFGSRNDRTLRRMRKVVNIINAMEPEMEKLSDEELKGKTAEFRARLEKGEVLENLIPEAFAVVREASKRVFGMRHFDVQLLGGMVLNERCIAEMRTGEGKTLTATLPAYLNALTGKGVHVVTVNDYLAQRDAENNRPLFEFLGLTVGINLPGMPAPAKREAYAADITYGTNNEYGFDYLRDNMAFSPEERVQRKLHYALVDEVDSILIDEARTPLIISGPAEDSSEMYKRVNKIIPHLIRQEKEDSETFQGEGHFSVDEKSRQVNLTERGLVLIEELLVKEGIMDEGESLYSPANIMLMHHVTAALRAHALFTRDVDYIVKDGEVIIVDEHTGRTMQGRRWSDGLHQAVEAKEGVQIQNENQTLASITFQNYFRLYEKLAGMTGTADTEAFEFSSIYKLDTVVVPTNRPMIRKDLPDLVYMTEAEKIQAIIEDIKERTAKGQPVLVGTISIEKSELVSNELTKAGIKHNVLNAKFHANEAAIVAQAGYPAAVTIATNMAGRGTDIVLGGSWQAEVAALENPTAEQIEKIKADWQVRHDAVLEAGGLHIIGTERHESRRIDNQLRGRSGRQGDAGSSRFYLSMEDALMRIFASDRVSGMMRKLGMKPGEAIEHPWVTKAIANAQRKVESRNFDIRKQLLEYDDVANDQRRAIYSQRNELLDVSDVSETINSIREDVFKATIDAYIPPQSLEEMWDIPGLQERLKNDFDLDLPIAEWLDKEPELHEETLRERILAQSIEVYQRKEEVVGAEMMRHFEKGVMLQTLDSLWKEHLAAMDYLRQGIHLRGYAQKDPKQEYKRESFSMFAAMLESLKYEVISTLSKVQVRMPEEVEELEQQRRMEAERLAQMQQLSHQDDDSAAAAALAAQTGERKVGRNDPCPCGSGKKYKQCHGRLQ

In the case of `Cc1ccc(N2CCCC(NCc3ccsc3)C2)nn1` (stereo not given), the Percent Effect in experiment [1] was 1.41%; in [2], 13.5%; in experiment [3], -7.55%; in [4], 2.96%; in the experiment with Trypanosoma cruzi, -6.7%; in experiment [5], 1.6%. Also, the Percent Effect in experiment [6] is 8.29%; in the experiment listed under Homo sapiens, 11%; in [7], 4.43%; in experiment [8], 16.1%; in experiment [9] it was -7.21%.
With `COCCCNC(=O)NCc1ccc(C)cc1`, the Percent Effect in [1] was -4.5%; in experiment [2], 6.33%; in experiment [3], -3.62%; in [4], -1.57%; in the experiment with Trypanosoma cruzi, -0.308%; in experiment [5] it was -4.52%. For the same molecule, the Percent Effect is 13.2% in [6]; 1.42% in the experiment listed under Homo sapiens; 5.21% in [7]; 17.7% in [8]; -28.6% in experiment [9].
With `O=C(NCCC(=O)N1CCCC1)c1nn(-c2ccccc2F)cc1O`, the Percent Effect is -10.5% in experiment [1]; 10.8% in experiment [2]; -8.26% in experiment [3]; 24.5% in [4]; 8.82% in the experiment on Trypanosoma cruzi; -0.554% in experiment [5]. Besides, the Percent Effect is 8.08% in [6]; 17.9% in the experiment filed under Homo sapiens; 5.94% in experiment [7]; 15.8% in [8]; -11.4% in experiment [9].
As to `CCc1ncnc2c1CCN(C(=O)N1CCCC1)CC2`, the Percent Effect in experiment [1] was -5.11%; in [2] it was 0%; in [3] it was 4.79%; in [4], 8.2%; with Trypanosoma cruzi, -2.7%; in experiment [5] it was -10.9%. Moreover, the Percent Effect was 12.3% in experiment [6]; 1.54% in the experiment filed under Homo sapiens; -3.12% in [7]; -5% in experiment [8]; 2.94% in experiment [9].
Regarding `O=C(Nc1cccc(OCc2ccc(F)cc2)c1)C1COCCO1` (stereo not given), the Percent Effect is -4.66% in experiment [1]; -8% in [2]; 0.674% in experiment [3]; -3.67% in experiment [4]; -1.27% with Trypanosoma cruzi; 1.04% in experiment [5]. For the same molecule, the Percent Effect in experiment [6] is 14.3%; in the experiment filed under Homo sapiens, 5.69%; in experiment [7] it was -8.2%; in experiment [8], -3.7%; in [9] it was -0.73%.
Regarding `CC(C)NC(=O)N1CCN(S(=O)(=O)C2CC2)CC2(CNC(=O)C2)C1` (stereo not given), the Percent Effect in experiment [1] is -6.38%; in [2], 18.2%; in experiment [3], 0.68%; in [4], 2.04%; in the experiment on Trypanosoma cruzi it was 4.63%; in [5], 0.645%. Further, the Percent Effect is 7.66% in experiment [6]; 9.81% in the experiment listed under Homo sapiens; 2.12% in experiment [7]; 11.5% in experiment [8]; -5.37% in experiment [9].
As to `CC(C)NC(=O)c1n[nH]c(-n2cnnc2)n1`, the Percent Effect in experiment [1] was -5.17%; in experiment [2], 9.33%; in experiment [3], -5.08%; in experiment [4] it was 5.32%; in the experiment on Trypanosoma cruzi, 1.77%; in experiment [5] it was -4.05%. Also, the Percent Effect was 2.77% in experiment [6]; 2.63% in the experiment listed under Homo sapiens; 4.23% in experiment [7]; 10.3% in experiment [8]; -8.26% in [9].
With `Cc1nc(CN2C(=O)CC[C@H]3[C@@H]2CCN3C(=O)c2ccsc2)cs1`, the Percent Effect was 2.29% in experiment [1]; 10.8% in experiment [2]; 2.71% in [3]; -8.13% in experiment [4]; 4.2% in the experiment on Trypanosoma cruzi; -1.59% in experiment [5]. Further, the Percent Effect was 28% in experiment [6]; -19.9% in the experiment listed under Homo sapiens; 5.41% in experiment [7]; 15.4% in [8]; -0.758% in experiment [9].
Take `CC(C)c1n[nH]c(C2CN(Cc3nnc(C4CC4)o3)CCO2)n1` (stereo not given): the Percent Effect in [1] is -2.46%; in experiment [2] it was 0%; in experiment [3], 9.78%; in experiment [4], -2.59%; in the experiment with Trypanosoma cruzi, -3.87%; in [5], -8.37%. Also, the Percent Effect in [6] is 6.47%; in the experiment filed under Homo sapiens, 27.6%; in experiment [7] it was -5.42%; in experiment [8], -11.4%; in experiment [9], -1.54%.
Consider `Cc1cnc(N2CCn3cc(CNC(=O)CC4CC4)nc3C2)nc1`, for which the Percent Effect in experiment [1] was -3.53%; in experiment [2] it was -2.67%; in [3], 7.96%; in [4] it was -5.68%; in the experiment with Trypanosoma cruzi, -2.76%; in experiment [5], 2.1%. In addition, the Percent Effect in experiment [6] is -6.78%; in the experiment listed under Homo sapiens, 10.1%; in experiment [7], -8.51%; in experiment [8], -16.7%; in experiment [9] it was -5.33%.
